Measurements as given in ChEMBL document CHEMBL1157539, “Thousands of chemical starting points for antimalarial lead identification” (Nature, 2010).

What follows are molecules tested on HepG2 (assay: GSK_TCMDC: Percent inhibition of human HepG2 cell line. Test compounds present at 10uM.).
Format: functional

| SMILES | Inhibition [%] |
| --- | --- |
| CCOc1cc(C(C)C)ccc1N1CCN(CCCCNC(=O)c2ccc(NC(=O)c3ccc(Cl)cc3)cc2)CC1 | 28 |
| CC(C)COc1ccc(Cl)cc1Cc1ccc(-c2nc3cc(CCN(C)C)ccc3[nH]2)o1.Cl | 10 |
| CC(C)c1cn2c3c(cc(C(=O)N[C@@H](Cc4ccccc4)[C@H](O)CNC4CCCCC4)cc13)N(C)S(=O)(=O)CC2.O=CO | 9 |
| Cc1noc(C)c1-c1cccc(CNCc2ccc(-c3ccc(-c4nc5ccccc5[nH]4)s3)cc2)c1.O=C(O)C(F)(F)F | 41 |
| CCOC(=O)c1ccc(-c2cnc(N)c(-c3nc4cccc(C)c4[nH]3)c2)cc1 | 43 |
| Cc1cccc(Nc2nccc(NCC(O)c3cccc(C(F)(F)F)c3)n2)c1 (configuration not stated) | 25 |
| N=C(N)NN=CC(=O)Nc1ccc(C(F)(F)F)cc1.O=S(=O)(O)O | 5 |
| Fc1ccccc1CNc1ncc(-c2ccsc2)c(-c2nccs2)n1 | 11 |
| O=C(/C=C/c1ccc(Cl)c(Cl)c1)NCCCCCN1CCCC(C(=O)Nc2ccc(Cl)c(Cl)c2)C1 (configuration not stated) | 53 |
| Cc1cc(NCCC(=O)NCCOc2ccccc2)nc(Nc2ccccc2)n1.O=C(O)C(F)(F)F | 26 |
| Cc1nc(-c2ccc(-c3ccc(C(=O)Nc4ccc(I)c(OCC5CCCN5C)c4)cc3)c(C)c2)no1.Cl (configuration not stated) | 100 |
| O=C(Nc1ccc(Oc2ccccc2)cc1)N[C@@H](Cc1ccc(O)cc1)C(=O)NC1CCN(Cc2ccc(O)c([N+](=O)[O-])c2)C1 (some centres not stated) | 0 |
| COc1ccc2nccc(N3CCC(SCCNCc4cc5c(cn4)OCCO5)C3)c2n1.Cl (configuration not stated) | 30 |
| COc1ccc2cc(C(C)NC3CCN(c4cccc(NC(=O)c5ccncc5)c4)CC3)ccc2c1 (configuration not stated) | 13 |
| COCCCNc1sc(S(=O)(=O)c2ccccc2)nc1S(=O)(=O)c1ccc(C)cc1 | 7 |
| COCCNCc1ccc(-c2ccccc2CNC2CCN(Cc3ccccc3)CC2)cc1.O=C(O)C(F)(F)F | 17 |
| COc1ccc(N2CCN(C(CNC(=O)C3CCCCC3)c3ccc4c(c3)OCO4)CC2)cc1 (configuration not stated) | 1 |
| Cc1cccc(Nc2nc(N)c3ccccc3n2)c1.Cl | 1 |
| Cc1cc(Nc2cccc(C#N)c2)nc(Nc2ccccc2C)n1 | 10 |

| SMILES | Inhibition [%] |
| --- | --- |
| CN(C(=O)/C=C/c1cc(C(F)(F)F)ccc1F)C1CCN(CCCCCNC(=O)/C=C/c2ccc(Cl)c(Cl)c2)CC1 | 71 |
| NC(=O)c1cc2nc(Nc3ccc(F)cc3)nc(Nc3ccc(S(N)(=O)=O)cc3)c2[nH]1.O=CO | 2 |
| Cc1ccc2[nH]c(C)cc(=NN=Cc3cccc(F)c3)c2c1 | 6 |
| Cc1ccc(/C=C/C(=O)N2CCC(CCN3CCC(c4c[nH]c5ccccc45)CC3)CC2)cc1C | 50 |
| CCn1ncc(Cl)c1CN(C)S(=O)(=O)c1ccc2ccccc2c1 | 16 |
| Cc1cc(CN2CCC(N3CC(c4ccccc4)(c4ccccc4)OC3=O)C2)ccc1O (configuration not stated) | 0 |
| CCC(C)NS(=O)(=O)c1ccc2nc(Nc3ccc(C)cc3)n([C@H](C)C(C)(C)C)c2c1 (some centres not stated) | 2 |
| Cc1cc(NC(=O)c2cccs2)ccc1OC1CCN(Cc2ccc(C#N)cc2)C1.O=C(O)C(F)(F)F (configuration not stated) | 13 |
| CCCCc1ccc(C(=O)Nc2ccc3nc(N4CCN(CC)CC4)cc(C)c3c2)cc1 | 32 |
| CCOC(=O)c1cncc(/C=C/c2cc(C)cnc2N)c1 | 4 |
| CC1CN(c2ccc(NC(=O)c3ccsc3)cc2C(=O)N2CCN(Cc3ccc(C(C)(C)C)cc3)CC2)CC(C)O1 (configuration not stated) | 12 |
| O=C(Cn1c(SCc2cccc(F)c2F)cc(=O)c2ccccc21)N(CCc1c[nH]cn1)Cc1ccc(-c2ccc(C(F)(F)F)cc2)cc1 | 18 |
| Cc1n[nH]c2ccc(-c3cc(OC[C@@H](N)Cc4ccccc4)cnc3-c3ccc(OCc4cccc(F)c4)cc3)cc12.O=C(O)C(F)(F)F | 97 |
| O=C(Cc1cccs1)NC(CCCN1CCC(Oc2cccc(Cl)c2)CC1)c1ccc(Cl)c(Cl)c1 (configuration not stated) | 39 |
| Nc1cccc(CNCc2ccc(-c3cccc(-c4nc5ccccc5[nH]4)c3)cc2)c1.O=C(O)C(F)(F)F | 12 |
| Cc1cccc2nc(-c3cccc(-c4cccc(NC(=O)Cc5ccc[n+]([O-])c5)c4)c3)[nH]c12 | 0 |
| Cl.N=C(N)NN=Cc1c2ccccc2c(Cl)c2cc(Cl)ccc12 | 26 |
| Cc1cc(NC(=O)c2ccc(S(=O)(=O)N(Cc3ccccc3)C(C)C)cc2)no1 | 0 |
